3 compounds from PubChem BioAssay AID2284071 (EPA ToxCast) can be followed below.

Inconclusive results are not listed. Activity calls are given as the source filed them. Rule for the calls: active = hit-call score of the fitted dose curve at least 0.9, where 1 is the maximum; inactive = score below 0.9.

The target of the assay is Tyrosine-protein kinase ABL1 (Homo sapiens) (UniProt P00519). Put plainly: ERF_FR_ENZ_hABL1: Eurofins (ERF) Enzymatic Radiometric [Km ATP] KinaseProfiler LeadHunter Assay for human ABL1 Tyrosine Kinase. The method, then: ERF_FR_ENZ_hABL1 is a biochemical, single-readout assay that uses extracted gene-proteins in a cell-free assay. Measurements were taken 0.5 hour after chemical dosing in a 96-well plate. See Abl Human TK Kinase Enzymatic LANCE Assay [Km ATP], Cerep.ERF_FR_ENZ_hABL1 is an assay component calculated from the ERF_FR_ENZ_hABL1 assay. It is designed to measure enzyme activity using a type of enzyme reporter as detected by fluorescence intensity with LANCE technology.Data from the assay component ERF_FR_ENZ_hABL1 was analyzed at the assay endpoint, ERF_FR_ENZ_hABL1, in the positive analysis fitting direction relative to DMSO as the negative control and baseline of activity. Using a type of enzyme reporter, loss-of-signal activity can be used to understand changes in enzymatic activity as they relate to gene ABL1. To generalize the intended target to other relatable targets, this assay endpoint is annotated to the kinase intended target family, where the subfamily is serine/threonine kinase.
Sequence of Tyrosine-protein kinase ABL1 (Homo sapiens) (P00519 whole entry, looked up): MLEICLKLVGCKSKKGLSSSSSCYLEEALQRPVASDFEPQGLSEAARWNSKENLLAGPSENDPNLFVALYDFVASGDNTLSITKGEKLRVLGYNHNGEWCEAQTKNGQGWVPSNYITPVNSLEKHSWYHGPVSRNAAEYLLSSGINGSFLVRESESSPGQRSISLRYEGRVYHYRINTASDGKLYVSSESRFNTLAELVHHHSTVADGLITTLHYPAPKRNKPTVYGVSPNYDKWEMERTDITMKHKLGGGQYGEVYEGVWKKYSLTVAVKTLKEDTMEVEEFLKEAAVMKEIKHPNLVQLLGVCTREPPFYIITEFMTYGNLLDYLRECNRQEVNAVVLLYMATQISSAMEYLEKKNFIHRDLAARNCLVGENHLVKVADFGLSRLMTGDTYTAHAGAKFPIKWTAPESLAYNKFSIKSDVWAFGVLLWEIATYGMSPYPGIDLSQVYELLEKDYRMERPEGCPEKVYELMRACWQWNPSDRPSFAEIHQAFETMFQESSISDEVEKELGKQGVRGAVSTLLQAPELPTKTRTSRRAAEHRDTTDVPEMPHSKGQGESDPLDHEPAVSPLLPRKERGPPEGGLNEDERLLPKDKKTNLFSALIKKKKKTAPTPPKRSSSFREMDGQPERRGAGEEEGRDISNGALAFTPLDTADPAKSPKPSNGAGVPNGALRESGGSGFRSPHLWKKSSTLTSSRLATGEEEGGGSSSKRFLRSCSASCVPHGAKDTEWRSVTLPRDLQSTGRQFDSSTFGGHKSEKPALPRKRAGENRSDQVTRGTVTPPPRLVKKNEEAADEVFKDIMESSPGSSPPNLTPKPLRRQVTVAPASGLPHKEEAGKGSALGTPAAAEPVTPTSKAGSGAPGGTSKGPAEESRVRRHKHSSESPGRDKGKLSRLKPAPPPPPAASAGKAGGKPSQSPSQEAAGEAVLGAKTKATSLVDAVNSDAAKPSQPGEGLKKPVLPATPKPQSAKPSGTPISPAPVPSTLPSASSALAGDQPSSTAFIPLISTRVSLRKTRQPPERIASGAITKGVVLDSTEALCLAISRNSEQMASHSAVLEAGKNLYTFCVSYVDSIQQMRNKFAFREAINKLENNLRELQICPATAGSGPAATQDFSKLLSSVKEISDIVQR
ABL (h) is incubated with 8 mM MOPS pH 7.0, 0.2 mM EDTA, 50 uM […], 10 mM Mg Acetate and [g- 33P]- ATP (specific activity and concentration as required). The reaction is initiated by the addition of the Mg/ATP mix. After incubation for 40 minutes at room temperature, the reaction is stopped by the addition of phosphoric acid to a concentration of 0.5%. An aliquot of the reaction is then spotted onto a filter and washed four times for 4 minutes in 0.425% phosphoric acid and once in methanol prior to drying and scintillation counting. Compound should be supplied in 100%DMSO .We require a stock solution at a concentration of at least 50x higher than the Final Assay Concentration of your cpd. A 10mM stock is also acceptable. When ordering fewer than 60 kinase assays,we need 120uL of 50x concentrated stock. For more than 60 assays, we need 420uL of 50xcc stock. Please apply the conversion if you provide 10mM stock solution or compounds in powder form (pre-weighed is required) From 50 cpds supplied as solids, the TAT will be extended.
Turning to `COc1cc(CCC(=O)CC(=O)CCc2ccc(O)c(OC)c2)ccc1O`, the compound was called inactive.

In general, AC50 refers to the concentration at which the activity in the assay is half-maximal. Regarding `O=C(/C=C/c1ccc(O)cc1)CC(=O)/C=C/c1ccc(O)cc1`, the AC50 is 843 nM (active).

Turning to `COc1cc(/C=C/C(=O)CC(=O)/C=C/c2ccc(O)c(OC)c2)ccc1O`, the AC50 is 1370 nM (active).
